Bioassay records (PubChem)
An excerpt weighted towards active compounds, which were near 8% of everything screened.
SW480 rereplic – induces DNA re-replication in SW480 colon adenocarcinoma cells | AID 624297 | hit rate 1.8% among 340,000 | Potency, µM (doses to about 46.1 µM), for inactives: at the top dose re-replication activation, most hits filed as activators | SW480 DNA re-replication, Hoechst DNA content imaging, 48 h; further: % of control where 0% means no effect; nearly all actives have a fitted effect of over 55% in size
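SW480 cells exposed to compounds for 48 hr at 37 C, 5% CO2, then Hoechst-stained 40 min. Nuclear DNA content imaged by fluorescence scanning (405 nm excitation, 500-530 nm emission); re-replication scored as increased high-intensity nuclei.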
HT1080-NT tox – kills 2HG-producing HT-1080-NT fibrosarcoma cells. HT-1080-NT fibrosarcoma viability, CellTiter-Glo ATP luminescence, 48 h. Potency, µM (highest dose often 46.1 µM), for inactives: top-dose activity, negative = less viability, most hits filed as cytotoxic. hit rate 1.6% among 360,000. AID 686970;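 further: NT is the 2HG producing partner of a matched IDH1 knockdown line; 0% = DMSO-treated cells and -100% = media-only wells without cells; nearly all actives have a fitted effect of over 55% in size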
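Toxicity toward the 2HG-producing NT line was scored as %Activity, normalised to DMSO and no-cell wells, from CellTiter-Glo luminescence after 48 hours' treatment.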
HT1080 IDH1KD tx – toxicity to HT-1080 IDH1 knockdown cells (counter line); HT-1080 IDH1 knockdown viability, ATP luminescence, 48 h; AID 686971; hit rate 2% among 360,000; Potency, µM (series often up to 46.1 µM), inactives show at the top dose activity, negative = toxicity, hits mostly cytotoxic;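 further: 0% = DMSO wells and -100% = cell-free medium wells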
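After a 2 h attachment period, IDH1KD HT-1080 cells took pin-transferred compound for 48 h at 37 °C; ATP-based luminescence after 10 min room-temperature reagent incubation reported viability.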
KB-3-1 cytotox – KB-3-1 parental cell cytotoxicity | Potency, µM (titrated, usually from 46.1 µM), most hits filed as cytotoxic | KB-3-1 viability, CellTiter-Glo ATP luminescence, 72 h | hit rate 1.4% among 400,000; further: on the % scale 0 is the no-effect control and ±100 the full control effect; nearly all actives have a fitted effect of over 60% in size
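KB-3-1 parental drug-naive adenocarcinoma cells in DMEM/10% FBS, incubated 72 h at 37 C with pin-transferred compounds across a concentration series. Viability by CellTiter-Glo luminescence; concentration-response curves fitted after normalization.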
KB-V1 cytotox – kills drug-selected multidrug resistant KB-V1 cells; KB-V1 MDR cells viability, CellTiter-Glo, 72 h; Potency, µM (top dose mostly 46.1 µM), hits mostly cytotoxic; hit rate 3.4% among 400,000; AID 1347076; further: on the % scale 0 is the no-effect control and ±100 the full control effect; nearly all actives have a fitted effect of over 60% in size
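Readout: CellTiter-Glo luminescence, 10 min after addition. Cells: KB-V1 MDR subline, 72 h at 37 degrees C with compound. Analysis: corrected, normalized data fitted to concentration-effect curves.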
MCF10A rerep – inducers of DNA re-replication in MCF 10A breast cells. Potency, µM (titrated, usually from 46.1 µM), for inactives: top-dose activity, positive = re-replication, actives largely listed as activators. AID 624296. MCF 10A DNA re-replication, Hoechst nuclear intensity, 48 h. hit rate 2.9% among 350,000; further: % of control where 0% means no effect; nearly all actives have a fitted effect of over 50% in size
* = called active by the depositor. The call rests on the fitted dose curve; in most records, active means well fitted curve in the direction sought with a large enough effect; inconclusive means small, poorly fitted or top-dose-only effect, or another doubt; inactive means no such curve, though single readings can be large; an effect the other way counts as inactive or inconclusive. Potency means the concentration at half of the fitted maximal effect.

Screening Fc1cccc(NC(=S)NNc2c3ccccc3nc3ccccc23)c1 returned SW480 rereplic -10.5%, HT1080-NT tox inconclusive, HT1080 IDH1KD tx 20.6µM*, KB-3-1 cytotox inconclusive, KB-V1 cytotox inconclusive and MCF10A rerep -1.2%.
`O=C(O)c1ccc(N/N=C/c2cn(Cc3ccccc3F)c3ccccc23)cc1` gave SW480 rereplic inconclusive, HT1080-NT tox inconclusive, HT1080 IDH1KD tx inconclusive, KB-3-1 cytotox inconclusive, KB-V1 cytotox inactive and MCF10A rerep 20.6µM*.
For Cc1cc(C)n(CCc2nc(-c3cc4ccccc4o3)cs2)n1 the results were SW480 rereplic 0.7%, HT1080-NT tox 1.9%, HT1080 IDH1KD tx 5.9%, KB-3-1 cytotox inactive, KB-V1 cytotox 16.4µM* and MCF10A rerep 19.9%.
Screening Cc1nc(S(=O)(=O)c2ccc(Cl)cc2)nc2c1CCC2 returned SW480 rereplic 10.0%, HT1080-NT tox -0.6%, HT1080 IDH1KD tx 0.2%, KB-3-1 cytotox inactive, KB-V1 cytotox 14.6µM* and MCF10A rerep 8.7%.
`Cc1ccc(S(=O)(=O)N(C)CCCC(=O)Nc2cccc3ccccc23)cc1` gave SW480 rereplic inconclusive, HT1080-NT tox inconclusive, HT1080 IDH1KD tx -11.3%, KB-3-1 cytotox inactive, KB-V1 cytotox 11.6µM* and MCF10A rerep inconclusive.
`CC(C)(C)c1ccc(CN2C3=NCCCN3c3ccccc32)cc1` gave SW480 rereplic inconclusive, HT1080-NT tox inconclusive, HT1080 IDH1KD tx 23.1µM*, KB-3-1 cytotox inconclusive, KB-V1 cytotox inconclusive and MCF10A rerep inconclusive.
`Cc1ccc(Cn2c(NCCc3ccccc3)nc3c2c(=O)n(C)c(=O)n3C)cc1` gave SW480 rereplic 0.4%, HT1080-NT tox -4.6%, HT1080 IDH1KD tx 12.2%, KB-3-1 cytotox inconclusive, KB-V1 cytotox inconclusive and MCF10A rerep 12.5%.
For CN(C)c1ccc(/C=C/c2ccnc3ccc(O)cc23)cc1 the results were KB-3-1 cytotox inconclusive and KB-V1 cytotox inactive.
O=C(Nc1ccc(Cl)cc1)N[C@@H]1c2c(ccc3ccccc23)OC[C@@H]1CO was read as SW480 rereplic 7.4%, HT1080-NT tox -10.5%, HT1080 IDH1KD tx inconclusive, KB-3-1 cytotox inconclusive, KB-V1 cytotox inconclusive and MCF10A rerep 6.6%.
For Cc1oc(-c2ccccc2F)nc1CN1CCC(C(=O)NCc2cccnc2)CC1 the results were SW480 rereplic -2.4%, HT1080-NT tox -5.5%, HT1080 IDH1KD tx 2.4%, KB-3-1 cytotox inactive, KB-V1 cytotox inactive and MCF10A rerep 0.5%.
For Cn1c(C=O)c(-c2ccc3c(c2)OCCO3)c2ccccc21 the results were SW480 rereplic 4.2%, HT1080-NT tox -9.8%, HT1080 IDH1KD tx -0.6%, KB-3-1 cytotox inactive, KB-V1 cytotox inactive and MCF10A rerep 16.4µM*.
Screening COc1ccc(OC)c(-c2cc(C(=O)NCc3cccs3)no2)c1 returned SW480 rereplic 22.5%, HT1080-NT tox -27.2%, HT1080 IDH1KD tx inconclusive, KB-3-1 cytotox inactive, KB-V1 cytotox 16.4µM* and MCF10A rerep inconclusive.
Screening NC(=O)CCCn1c(C(=O)c2ccc(Cl)cc2)c2ccc([N+](=O)[O-])cc2[n+]1[O-] returned SW480 rereplic inconclusive, HT1080-NT tox -25.4%, HT1080 IDH1KD tx -12.3%, KB-3-1 cytotox inconclusive, KB-V1 cytotox inconclusive and MCF10A rerep 21.6%.
For Cc1ccc2c(c1)N(CC(=O)NC1CCCc3ccccc31)C(=O)CO2 (stereo not given) the results were SW480 rereplic -7.0%, HT1080-NT tox 1.0%, HT1080 IDH1KD tx -0.4%, KB-3-1 cytotox inactive, KB-V1 cytotox 16.4µM* and MCF10A rerep -3.2%.
O=C(CCl)Nc1cc(S(=O)(=O)N2CCCCCC2)ccc1Cl was read as SW480 rereplic inconclusive, HT1080-NT tox 23.1µM*, HT1080 IDH1KD tx inconclusive, KB-3-1 cytotox 13µM*, KB-V1 cytotox 11.6µM* and MCF10A rerep inconclusive.
For O=C(CCl)c1ccc2c(c1)CCCC2 the results were KB-3-1 cytotox inactive and KB-V1 cytotox inactive.
For O=C(CSCC(=O)Nc1ccccc1)N/N=C/c1c(O)ccc2ccccc12 the results were SW480 rereplic inconclusive, HT1080-NT tox 3.16µM*, HT1080 IDH1KD tx 1.58µM*, KB-3-1 cytotox inconclusive, KB-V1 cytotox inconclusive and MCF10A rerep inconclusive.
Screening O=C1NC[C@H](CCCCN2C[C@H](Cc3ccccc3)N(CCC3CCCCC3)C(=O)C2=O)N(CCC2CCCCC2)C1=O returned HT1080-NT tox -12.1%, HT1080 IDH1KD tx 2.7%, KB-3-1 cytotox inconclusive and KB-V1 cytotox inactive.
For Cc1ccc(Cn2c(CO)cnc2SCC(=O)Nc2ccc(C)c(Cl)c2)cc1 the results were KB-3-1 cytotox inactive and KB-V1 cytotox inactive.
CC(=O)c1sc2nc(CSc3nnnn3-c3ccccc3)[nH]c(=O)c2c1C was read as SW480 rereplic -2.1%, HT1080-NT tox -4.0%, HT1080 IDH1KD tx -0.2%, KB-3-1 cytotox inactive, KB-V1 cytotox inactive and MCF10A rerep 8.8%.
For O=C(COC(=O)c1ccccc1)Nc1cccc(S(=O)(=O)NC2=NCCCCC2)c1 the results were SW480 rereplic -0.8%, HT1080-NT tox inconclusive, HT1080 IDH1KD tx 20.8%, KB-3-1 cytotox inactive, KB-V1 cytotox inactive and MCF10A rerep 4.3%.
Cc1ccc(OCCCC(=O)Nc2ccc(Cl)c(S(=O)(=O)N3CCOCC3)c2)cc1 was read as SW480 rereplic inconclusive, HT1080-NT tox -19.6%, HT1080 IDH1KD tx -20.8%, KB-3-1 cytotox 14.6µM*, KB-V1 cytotox 7.31µM* and MCF10A rerep inconclusive.
For O=C(CNCc1ccccc1)Nc1ccc(Oc2ccccc2)cc1 the results were SW480 rereplic 18.4µM*, HT1080-NT tox 7.31µM*, HT1080 IDH1KD tx 6.51µM*, KB-3-1 cytotox 5.17µM*, KB-V1 cytotox inactive and MCF10A rerep inconclusive.
`CCCCNC(=O)c1cc(-c2ccc(F)cc2)on1` gave SW480 rereplic -6.7%, HT1080-NT tox inconclusive, HT1080 IDH1KD tx inconclusive, KB-3-1 cytotox 18.4µM*, KB-V1 cytotox 16.4µM* and MCF10A rerep -8.1%.
Screening COc1ccc(S(=O)(=O)N2CCOCC2)c(Cl)c1Cl returned SW480 rereplic 10.4%, HT1080-NT tox -10.1%, HT1080 IDH1KD tx 1.2%, KB-3-1 cytotox inactive, KB-V1 cytotox inactive and MCF10A rerep 7.31µM*.
Screening O=C(Nc1ccc(S(=O)(=O)N2CCOCC2)cc1)c1ccc([N+](=O)[O-])cc1Cl returned SW480 rereplic inconclusive, HT1080-NT tox 2.2%, HT1080 IDH1KD tx -0.6%, KB-3-1 cytotox inactive, KB-V1 cytotox inactive and MCF10A rerep inconclusive.
